PubChem BioAssay AID1159580 (chemical genetic matrix, 2015)
About 2,000 (36%) of roughly 5,500 compounds were called active. Roughly 18% stayed inconclusive and do not appear here. Some of the results follow. Unmarked numbers belong to inactive results. No stated cut-off is given here; in the data, active means normalized growth mostly below about 0.91 (no sharp cut-off); inconclusive means no clear call, values can overlap the other calls; inactive means mostly above about 0.92.

Assay: chemical genetic growth profiling, strain panel (AID 1159580);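 further: tested at 20 µM; growth read once vehicle control cultures reached saturation at 30 °C; 1 = growth at the plate median or of vehicle wells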
Details: S. cerevisiae deletion strains, growth OD

Molecule `O=S1OCC2C(CO1)C1(Cl)C(Cl)=C(Cl)C2(Cl)C1(Cl)Cl` (centres undefined) has a normalized growth (locus YAL013W, strain DEP1, stronger effect = lower value) of 0.973, a normalized growth (locus YAL021C, strain ccr4, stronger effect = lower value) of 0.982 and a normalized growth (locus YAL026C, strain drs2, stronger effect = lower value) of 0.98. The normalized growth (locus YAL030W, strain snc1, stronger effect = lower value) was 0.993, the normalized growth (locus YBL061C, strain skt5, stronger effect = lower value) was 1 and the normalized growth (locus YBR009C, strain hhf1, stronger effect = lower value) was 0.989. It also gave a normalized growth (locus YBR021W, strain FUR4, stronger effect = lower value) of 0.993, a normalized growth (locus YBR023C, strain chs3, stronger effect = lower value) of 0.987 and a normalized growth (locus YBR171W, strain sec66, stronger effect = lower value) of 0.974. The normalized growth (locus YBR229C, strain ROT2, stronger effect = lower value) was 0.998, the normalized growth (locus YBR231C, strain swc5, stronger effect = lower value) was 0.992 and the normalized growth (locus YBR279W, strain paf1, stronger effect = lower value) was 1. The normalized growth (locus YCL011C, strain gbp2, stronger effect = lower value) was 0.98, the normalized growth (locus YCL016C, strain dcc1, stronger effect = lower value) was 0.999 and the normalized growth (locus YCL029C, strain bik1, stronger effect = lower value) was 0.972. The normalized growth (locus YCL061C, strain MRC1, stronger effect = lower value) was 0.983, the normalized growth (locus YCL069W, strain vba3, stronger effect = lower value) was 0.99 and the normalized growth (locus YCR088W, strain abp1, stronger effect = lower value) was 0.98. It also gave a normalized growth (locus YDL005C, strain med2, stronger effect = lower value) of 1, a normalized growth (locus YDL035C, strain GPR1, stronger effect = lower value) of 0.983 and a normalized growth (locus YDL040C, strain nat1, stronger effect = lower value) of 0.994. For the same molecule, the normalized growth (locus YDL074C, strain BRE1, stronger effect = lower value) was 0.999, the normalized growth (locus YDL101C, strain DUN1, stronger effect = lower value) was 0.972 and the normalized growth (locus YDL134C, strain PPH21, stronger effect = lower value) was 0.997. The normalized growth (locus YDL185W, strain tfp1, stronger effect = lower value) was 0.948, the normalized growth (locus YDL192W, strain arf1, stronger effect = lower value) was 0.98 and the normalized growth (locus YDR001C, strain nth1, stronger effect = lower value) was 0.974. The normalized growth (locus YDR069C, strain doa4, stronger effect = lower value) was 0.973, the normalized growth (locus YDR101C, strain arx1, stronger effect = lower value) was 0.992 and the normalized growth (locus YDR137W, strain rgp1, stronger effect = lower value) was 1.17 [resistant] (active). For the same molecule, the normalized growth (locus YDR150W, strain NUM1, stronger effect = lower value) was 0.991, the normalized growth (locus YDR159W, strain sac3, stronger effect = lower value) was 0.893 and the normalized growth (locus YDR162C, strain NBP2, stronger effect = lower value) was 0.946. The normalized growth (locus YDR195W, strain ref2) was 1.04, the normalized growth (locus YDR297W, strain sur2, stronger effect = lower value) was 0.983 and the normalized growth (locus YDR318W, strain mcm21, stronger effect = lower value) was 0.973. It also gave a normalized growth (locus YDR334W, strain swr1, stronger effect = lower value) of 0.99, a normalized growth (locus YDR335W, strain msn5, stronger effect = lower value) of 0.995 and a normalized growth (locus YDR388W, stronger effect = lower value) of 0.981. For the same molecule, the normalized growth (locus YDR392W, strain spt3, stronger effect = lower value) was 0.823, the normalized growth (locus YDR502C, strain sam2, stronger effect = lower value) was 0.96 and the normalized growth (locus YEL003W, strain gim4, stronger effect = lower value) was 0.931. It also gave a normalized growth (locus YEL037C, strain rad23, stronger effect = lower value) of 1, a normalized growth (locus YEL061C, strain CIN8 (second series), stronger effect = lower value) of 0.983 and a normalized growth (locus YEL061C, strain CIN8, stronger effect = lower value) of 0.992. The normalized growth (locus YER015W, strain faa2, stronger effect = lower value) was 0.993, the normalized growth (locus YER016W, strain bim1, stronger effect = lower value) was 0.991 and the normalized growth (locus YER110C, stronger effect = lower value) was 0.986. For the same molecule, the normalized growth (locus YER111C, strain swi4, stronger effect = lower value) was 0.997, the normalized growth (locus YER155C, strain BEM2 (second series), stronger effect = lower value) was 0.988 and the normalized growth (locus YER155C, strain BEM2, stronger effect = lower value) was 0.973. It also gave a normalized growth (locus YER167W, strain BCK2, stronger effect = lower value) of 0.966, a normalized growth (locus YFR010W, strain ubp6, stronger effect = lower value) of 0.984 and a normalized growth (locus YGL078C, strain dbp3, stronger effect = lower value) of 0.968. For the same molecule, the normalized growth (locus YGL086W, strain mad1, stronger effect = lower value) was 0.975, the normalized growth (locus YGL167C, strain pmr1, stronger effect = lower value) was 0.989 and the normalized growth (locus YGL173C, strain kem1, stronger effect = lower value) was 0.992. It also gave a normalized growth (locus YGL227W, strain vid30, stronger effect = lower value) of 0.987, a normalized growth (locus YGL240W, strain doc1, stronger effect = lower value) of 0.988 and a normalized growth (locus YGL248W, strain PDE1, stronger effect = lower value) of 1.01. The normalized growth (locus YGL253W, strain hxk2, stronger effect = lower value) was 0.987, the normalized growth (locus YGR078C, strain PAC10, stronger effect = lower value) was 0.97 and the normalized growth (locus YGR135W, strain pre9, stronger effect = lower value) was 0.978. The normalized growth (locus YGR229C, strain SMI1, stronger effect = lower value) was 0.992, the normalized growth (locus YGR252W, strain gcn5, stronger effect = lower value) was 0.984 and the normalized growth (locus YHR013C, strain ard1, stronger effect = lower value) was 0.862. The normalized growth (locus YHR027C, strain rpn1, stronger effect = lower value) was 0.996, the normalized growth (locus YHR030C, strain SLT2, stronger effect = lower value) was 0.979 and the normalized growth (locus YHR079C, strain IRE1 (second series), stronger effect = lower value) was 0.977. It also gave a normalized growth (locus YHR094C, strain hxt1, stronger effect = lower value) of 0.971, a normalized growth (locus YHR129C, strain ARP1, stronger effect = lower value) of 1.01 and a normalized growth (locus YHR142W, strain chs7, stronger effect = lower value) of 0.971. For the same molecule, the normalized growth (locus YHR200W, strain rpn10, stronger effect = lower value) was 0.972, the normalized growth (locus YIL066C, strain RNR3, stronger effect = lower value) was 0.966 and the normalized growth (locus YIL073C, strain SPO22, stronger effect = lower value) was 0.887. It also gave a normalized growth (locus YIL125W, strain kgd1, stronger effect = lower value) of 0.982, a normalized growth (locus YIR030C, strain dcg1, stronger effect = lower value) of 0.98 and a normalized growth (locus YJL092W, strain hpr5, stronger effect = lower value) of 0.987. The normalized growth (locus YJL095W, strain BCK1 (second series), stronger effect = lower value) was 1.01, the normalized growth (locus YJL095W, strain BCK1, stronger effect = lower value) was 0.999 and the normalized growth (locus YJL115W, strain asf1, stronger effect = lower value) was 0.977. It also gave a normalized growth (locus YJL129C, strain trk1, stronger effect = lower value) of 0.888, a normalized growth (locus YJL134W, strain LCB3, stronger effect = lower value) of 0.966 and a normalized growth (locus YJL154C, strain vps35, stronger effect = lower value) of 0.983. The normalized growth (locus YJL164C, strain tpk1, stronger effect = lower value) was 0.942, the normalized growth (locus YJL166W, strain qcr8, stronger effect = lower value) was 0.875 (active) and the normalized growth (locus YJL168C, strain set2, stronger effect = lower value) was 0.974. It also gave a normalized growth (locus YJL187C, strain SWE1 (second series), stronger effect = lower value) of 0.979 and a normalized growth (locus YJL187C, strain SWE1, stronger effect = lower value) of 0.995.
